The supplement of paper PMC3334620
In all, about 33,000 sequences were measured (“E-score (-0.5 to 0.5)”: median about -8e-05, highest 2% from about 0.23 on). The sample as a whole holds a higher share of the highest values than the screen did.

molecular target: T1, Nrg2 (UniProt P38082); test: PBM E-score (8-mer binding enrichment) (E-score (-0.5 to 0.5)); higher = stronger / more preferred TF binding; settings: protein concentration: 100 nM; construct: GST-full length
T1 sequence: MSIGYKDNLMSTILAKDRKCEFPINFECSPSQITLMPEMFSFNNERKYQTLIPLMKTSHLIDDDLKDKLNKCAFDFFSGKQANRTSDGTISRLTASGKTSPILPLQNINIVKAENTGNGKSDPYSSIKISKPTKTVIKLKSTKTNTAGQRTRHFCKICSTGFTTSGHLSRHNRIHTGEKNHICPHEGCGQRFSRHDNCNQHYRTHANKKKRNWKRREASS
Protocol: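 Universal 'all 10-mer' protein binding microarrays (Agilent AMADID 015681) probed with GST-tagged S. cerevisiae TFs (full-length or DBD) made by in vitro transcription/translation (PURExpress), about 100-200 nM. Bound TF was detected with fluorescent anti-GST. Each ungapped 8-mer (which stands for itself and its reverse complement) is scored by the PBM enrichment score (E-score), a modified Wilcoxon-Mann-Whitney statistic from -0.5 to +0.5, computed with the Universal PBM Analysis Suite. Scale: above 0.35 generally sequence-specific binding.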

| Sequence | PBM E-score |
| --- | --- |
| AGCCTGAT | -0.168 |
| GTAAGACA | -0.0374 |
| GAGTATTA | 0.00698 |
| CGGGCCAG | -0.0425 |
| AGTATGAA | 0.254 |
| TGTGAGAA | 0.183 |
| AGTGAAGC | 0.054 |
| CTATTTCA | 0.164 |
| CGGCCCCA | -0.253 |
| CATATTAG | 0.124 |
| GTTTATTA | 0.194 |
| ACGTCAGC | 0.129 |
| TAGTATCA | 0.283 |
| CTACGTTC | -0.178 |
| ATCCGAAT | 0.251 |
| CGCGCTTA | 0.254 |
| AAATCACT | 0.124 |
| TAACAATA | 0.132 |
| GATCCAAC | -0.0228 |
| ACGAACCC | -0.00702 |
| AGCAAAGG | 0.0268 |
| CATCGCGA | 0.127 |
| CCGAAACA | 0.102 |
| CAAGTTTC | -0.00709 |
| TCTGACCA | 0.216 |

| Sequence | PBM E-score |
| --- | --- |
| ACTCGGAC | 0.0898 |
| AGTCCCTA | 0.0553 |
| AGCAATAC | 0.12 |
| CGACGAAA | 0.0993 |
| AGGTACTA | 0.0762 |
| CAGGCGCG | 0.231 |
| AGAATCAT | 0.0757 |
| AAGGGTAG | 0.0465 |
| AATTGGGT | 0.26 |
| AATAATAT | 0.283 |
| ATTGCGAG | 0.0375 |
| CAATAACA | 0.0577 |
| AGTTTCGA | 0.0135 |
| AAGTTGGA | 0.134 |
| AGTGCTGA | -0.0594 |
| CATTCGCA | -0.0034 |
| CGGGGGAC | -0.242 |
| CTATATTC | 0.0669 |
| ACCTTCTA | -0.0686 |
| GAATAATA | 0.238 |
| CGCGCTAA | 0.259 |
| ATTTCGGG | 0.037 |
| GATTCGCA | 0.121 |
| CAGATATC | 0.133 |
| AACTAAAA | 0.0978 |

| Sequence | PBM E-score |
| --- | --- |
| AACCCTAT | 0.195 |
| CATGCGCA | 0.164 |
| AACAGGGA | 0.176 |
| ATCCCTGA | 0.256 |
| AAGGGTCA | 0.149 |
| CGAATCAC | 0.117 |
| CAACCGCA | 0.0352 |
| ATATCTCA | 0.238 |
| ATATTTCC | 0.206 |
| AGGCCGGG | -0.266 |
| GAGTACTC | 0.23 |
| CAATTCCA | -0.0703 |
| AAATACAA | 0.0802 |
| TAAGCAAA | 0.0437 |
| CATATCGA | 0.118 |
| AGAGCTAC | 0.00658 |
| CGCGAAGA | 0.12 |
| ATAATCCG | 0.0659 |
| AGGGACCT | 0.382 |
| TGTTGTAA | 0.102 |
| AATTGGGG | -0.0654 |
| AGTGGTTC | -0.0506 |
| CGAGCGAG | 0.249 |
| CAAACAAC | 0.14 |
| ATCGGCTC | -0.0282 |

| Sequence | PBM E-score |
| --- | --- |
| GAAAGGCA | -0.0231 |
| TTATATAA | 0.192 |
| AGTCGCGA | 0.226 |
| ATCAAAAT | -0.0176 |
| CTATAGGA | -0.0776 |
| AGGCCACA | -0.149 |
| CACCGTGA | -0.113 |
| TATCGCGA | 0.252 |
| AAGGGCCC | 0.347 |
| ATTAGTAC | 0.14 |
| TGACCCCA | 0.0468 |
| ATAATTAC | 0.176 |
| ATACCCTG | 0.295 |
| AAATCGAC | 0.237 |
| GATCGAAA | 0.108 |
| AAGCGCTT | 0.303 |
| ATACAAAA | 0.218 |
| CTGCTTTC | 0.104 |
| ATTAAACC | 0.199 |
| TAATAATA | 0.0963 |
| CGAGCCCC | -0.154 |
| AACCCATT | 0.00038 |
| ATGATGAA | 0.31 |
| AGGCCGCC | -0.0684 |
| AACCCGCG | 0.267 |

| Sequence | PBM E-score |
| --- | --- |
| AACCTATG | -0.101 |
| ATTGCAAA | 0.127 |
| AGCATAGA | -0.0952 |
| TAAATGGA | -0.0213 |
| GCATTCCC | -0.0654 |
| ATCTCGCC | 0.0341 |
| ATTTTCCC | 0.124 |
| AATGAACC | 0.00986 |
| TAATATGA | 0.0376 |
| TCTACGCA | 0.0696 |
| ACAGGGGC | 0.0717 |
| AGCGGTAG | -0.196 |
| AGGTTCAG | 0.0524 |
| AACCTGTG | 0.0227 |
| AAGACAAC | 0.235 |
| GTAGAGTA | -0.0442 |
| ACTGCTCT | 0.00123 |
| AAGACGTG | -0.0832 |
| ATACTATC | 0.013 |
| CGTTTCAC | -0.00605 |
| AACCGCCG | -0.0452 |
| GGATACAC | -0.0641 |
| AATATCGC | 0.104 |
| CGCGACGA | 0.176 |
| CTGGACCA | -0.0552 |

| Sequence | PBM E-score |
| --- | --- |
| ACTCAGGG | 0.294 |
| AGGGTACC | 0.0534 |
| CAGTTGCC | -0.092 |
| CAATACAC | 0.0544 |
| CCGAACCA | -0.00203 |
| AAACCCTA | 0.184 |
| GATACTAC | 0.13 |
| GCGGCCCA | -0.0651 |
| AGGGTCGC | 0.243 |
| CATACCAC | -0.0447 |
| AACGCGAA | 0.249 |
| CATTAATA | 0.155 |
| GTTGTTAA | 0.241 |
| CGGGACCA | -0.173 |
| AACCAGGG | 0.176 |
| CAGCCAGC | -0.115 |
| ATTAAAAC | 0.241 |
| AATTCTAT | -0.0322 |
| ATGGGTGC | -0.0107 |
| ACGGAACA | 0.0339 |
| CAGAAAGG | 0.0423 |
| CACCATGA | -0.00138 |
| AAGACAAG | -0.0376 |
| CATAGCTC | -0.112 |
| ACAGTTTC | 0.259 |

| Sequence | PBM E-score |
| --- | --- |
| ATAACTAA | 0.0389 |
| AGCCTCCC | -0.381 |
| CTACAGAA | 0.0765 |
| AGTAATAT | 0.137 |
| GACAGGGA | 0.252 |
| CAGACGGC | -0.16 |
| CAGTATGG | 0.0291 |
| CCTATCGC | -0.134 |
| AATCTCGC | 0.235 |
| AAGCTGAG | -0.00374 |
| TCCAGCAA | -0.151 |
| TTAACTAA | 0.249 |
| AACCTCCT | -0.264 |
| AAACCATC | 0.103 |
| AGATTCGA | 0.0269 |
| CATCATTA | 0.231 |
| GTATCATA | 0.251 |
| GGAGACCC | 0.076 |
| TCAGGGAA | 0.0408 |
| ATCCCCTA | 0.0411 |
| GTGGGCTA | -0.14 |
| TCGAAACA | 0.232 |
| ACTAGTAG | 0.0854 |
| ATAGTAAC | 0.074 |
| ATGAATGC | 0.13 |

| Sequence | PBM E-score |
| --- | --- |
| ATAATCGA | 0.0835 |
| GCTCAGCA | -0.133 |
| GGAACAAA | 0.263 |
| ACTCATTA | 0.268 |
| CTTAGTCA | -0.0736 |
| ATCCAAAT | 0.0165 |
| GATTAGAC | 0.0407 |
| ATATATGC | 0.18 |
| ACCCCTGG | 0.0828 |
| CAGTGAAA | 0.0943 |
| GAATTCGC | 0.141 |
| CAGCAACG | 0.251 |
| ATCATTAA | 0.171 |
| TATATTAA | 0.234 |
| CCTTGCAG | -0.0165 |
| AATGGCCG | -0.134 |
| ATATAACG | 0.243 |
| CGAAATCC | 0.199 |
| ATTCGAAC | 0.155 |
| AGCGCGCC | 0.0741 |
| GAGGTGCC | -0.0447 |
| CTTAACAC | 0.0347 |
| ACCAACAA | 0.245 |
| AAGCCCTC | -0.132 |
| GCGACCAA | 0.248 |

| Sequence | PBM E-score |
| --- | --- |
| GCGAATAA | 0.18 |
| AAGGGGTG | -0.00477 |
| AGTAGATA | 0.249 |
| GCAATACC | 0.176 |
| GGCGAACA | -0.00418 |
| CTCGGCAC | 0.0273 |
| AACGAGGC | -0.139 |
| AGGGACGC | 0.196 |
| AAAATCTT | -0.0461 |
| GCCGCATA | 0.231 |
| CACTGAGG | -0.124 |
| AATATCGG | 0.137 |
| AAGCTTCC | -0.206 |
| AAGGGGCG | -0.117 |
| CTCAGGGC | 0.157 |
| GAATTCGA | 0.0262 |
| CAGTGAAG | -0.0253 |
| AAGGATTA | -0.0123 |
| CCTATCAC | -0.00258 |
